Experimental findings from PubChem BioAssay (Tox21) are described below.

Values joined by “and” are separate entries in the source; they are usually repeats but may differ in a detail not shown here. Equal values may be shown once. Records with an inconclusive call do not appear. Some compounds were tested as several samples or in several runs, with calls that do not always agree. Active and inactive are the calls of the source. Unless noted, the call rests on the fitted dose curve; in most records, active means well fitted curve in the direction sought with a large enough effect in the repeat runs; inconclusive means weak or mixed curves; inactive means no such curve, though single readings can be large; an effect the other way counts as inactive or inconclusive.

Assay [1] is described as follows: qHTS assay to identify small molecule agonists of the constitutive androstane receptor (CAR) signaling pathway - cell viability counter screen (AID 1224836). Further: nearly all actives have a fitted effect of over 45% in size. Further: potency means the concentration at half of the fitted maximal effect. An outline of the steps:
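HepG2-CYP2B6-hCAR, 2500 cells/well, 4 h pre-incubation; cpd 15 conc + PK11195 0.75 uM final; 23 h, 37 C/5% CO2; CellTiter-Fluor, fluorescence.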

The nature of assay [2]: qHTS assay to identify small molecule antagonists of the constitutive androstane receptor (CAR) signaling pathway - cell viability counter screen (AID 1224837). Further: nearly all actives have a fitted effect of over 45% in size. Further: potency means the concentration at half of the fitted maximal effect. An outline of the steps: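 HepG2-CYP2B6-hCAR cells, 2500/well, 4 hr pre-incubation; compound titration, 15 conc.; CITCO 50 nM final; 23 hr, 37 C/5% CO2; CellTiter-Fluor, fluorescence intensity.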
The target of assay [3] is Nuclear receptor subfamily 1 group I member 3 (Homo sapiens) (UniProt Q14994). Description: qHTS assay to identify small molecule antagonists of the constitutive androstane receptor (CAR) signaling pathway (AID 1224838).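 Further: HepG2 cells stably expressing hCAR with CYP2B6 luciferase reporter stimulated by CITCO; nearly all actives have a fitted effect of over 40% in size.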 Summed up:
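HepG2-CYP2B6-hCAR cells; 4 h pre-incubation; cpd (15 conc) + CITCO 50 nM final; 24 h, 37 C/5% CO2; ONE-Glo, luminescence.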
On the technique in general: In qHTS, concentration-response curves come from the screen itself.

For assay [4] the target is unchanged. As to the kind of experiment: qHTS assay to identify small molecule agonists of the constitutive androstane receptor (CAR) signaling pathway (AID 1224839).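 Further: HepG2 cells stably carrying human CAR and a CYP2B6 luciferase reporter; nearly all actives have a fitted effect of over 15% in size.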 An outline of the steps: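 HepG2-CYP2B6-hCAR cells, 2500/well, 4 h pre-incubation; compounds 15 conc.; PK11195 0.75 uM final; 24 h, 37 C/5% CO2; ONE-Glo luciferase read.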
A short description of assay [5]: qHTS assay to identify small molecule antagonists of the estrogen related receptor signaling pathway with the pleiotropic PPARgamma coactivator (PGC) from Tox21 10K library - cell viability counter screen (AID 1224840; active means well fitted cell-killing curve with a large enough effect in the repeat runs, not every such curve was filed as active; further: nearly all actives have a fitted effect of over 40% in size; further: potency means the concentration at half of the fitted maximal effect). Summed up: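 PGC/ERR cells, 2,000/well; 6 h pre-incubation 37 C/5% CO2; cpd in DMSO via pin tool; 17.5 h 37 C; CellTiter-Fluor, 30 min; fluorescence.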

The nature of assay [6]: qHTS assay to identify small molecule antagonists of the estrogen related receptor signaling pathway with the pleiotropic PPARgamma coactivator (PGC) from Tox21 10K library (AID 1224841; call rule not given here; further: actives are mostly falling curves and most rising ones were filed inactive; nearly all actives have a fitted effect of over 50% in size; further: potency means the concentration at half of the fitted maximal effect). Summed up: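 PGC/ERR cell line, 2,000 cells/well; 6 h pre-incubation 37 C/5% CO2; compounds (DMSO) pinned in; 18 h, 37 C; One-Glo, 30 min RT; luminescence.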
Assay [7] is described as follows: qHTS assay to identify small molecule agonists of the estrogen related receptor signaling pathway with the pleiotropic PPARgamma coactivator (PGC) from Tox21 10K library (AID 1224842). Further: nearly all actives have a fitted effect of over 15% in size. Summed up:
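PGC/ERR reporter cells (NTP line) were seeded 2,000 per well, rested 6 h at 37 C/5% CO2, then pin-dosed with compounds in DMSO for 18 h at 37 C; luciferase read by One-Glo luminescence after 30 min at room temperature.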

The target in assay [8] is Thyrotropin receptor (Homo sapiens) (UniProt P16473). As to the kind of experiment: qHTS assay to identify small molecule agonists of the thyroid stimulating hormone receptor (TSHR) signaling pathway (AID 1224843; calls by dose curve; further: nearly all actives have a fitted effect of over 45% in size). An outline of the steps: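 TSHR-expressing HEK293 cells (800 per well) were exposed to compounds for 30 min at room temperature. cAMP was then detected by HTRF competition with cAMP-d2 and anti-cAMP cryptate, read after 1 h at room temperature. Fifteen concentrations, triplicate.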

Assay [9] can be described thus: qHTS assay to identify small molecule agonists of the hypoxia (HIF-1) signaling pathway - cell viability counter screen (AID 1224844; calls by dose curve; further: nearly all actives have a fitted effect of over 50% in size; further: potency means the concentration at half of the fitted maximal effect). An outline of the steps: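 ME-180 HRE-bla cells, 2,000/well, 0.5% dialyzed FBS; 5 hr settle, 17 hr compound at 37C/5% CO2; CCF4-AM reporter read first, then CellTiter-Glo luminescence after 30 min RT.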
Assay [10] in a line: qHTS assay to identify small molecule agonists of H2AX (AID 1224845; active means well fitted activation curve with a large enough effect in the signal ratio in the repeat runs, not every such curve was filed as active; the % refers to the signal ratio). An outline of the steps: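 Wild-type CHO-K1 cells plated overnight, then exposed 3 hr at 37C to compounds at 15 concentrations (0.76% DMSO). Lysed, then HTRF anti-pH2AX(S139)-cryptate/anti-H2AX-d2 detection after 24 hr at room temperature; emissions 665 and 620 nm.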
A short description of assay [11]: qHTS assay to identify small molecule agonists of the hypoxia (HIF-1) signaling pathway (AID 1224846; active means well fitted activation curve with a large enough effect in the signal ratio in the repeat runs, not every such curve was filed as active; the % refers to the signal ratio). Summed up:
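Cell line: CellSensor HRE-bla ME-180; 2,000 cells/well; 0.5% dialyzed FBS; 5 h preincubation; DMSO compound pin transfer; 17 h, 37C, 5% CO2; CCF4-AM added; bla FRET signal scored for activation.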

The nature of assay [12]: qHTS assay to identify small molecule agonists of H2AX - cell viability counter screen (AID 1224847; calls by dose curve; further: nearly all actives have a fitted effect of over 30% in size; further: potency means the concentration at half of the fitted maximal effect). An outline of the steps: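 Cells plated first: CHO-K1, 1000 per well in 10% FBS medium, incubated overnight at 37C. Then 15-point compound titration added (final DMSO 0.76%) for 3 hr. Finally CellTiter-Glo added and luminescence read.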
Assay [13] is described as follows: qHTS assay to identify small molecule antagonists of the estrogen related receptor (ERR) signaling pathway from Tox21 library (AID 1224848). Further: nearly all actives have a fitted effect of over 50% in size. Further: potency means the concentration at half of the fitted maximal effect. Summed up: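 Cells: ERR line, 2,000/well; 6 h preincubation 37 C/5% CO2. Cpd in DMSO via pin tool; 18 h, 37 C. ONE-Glo, 30 min RT, luminescence.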
The nature of assay [14]: qHTS assay to identify small molecule agonists of the estrogen related receptor (ERR) signaling pathway from Tox21 library (AID 1224849; calls by dose curve; further: nearly all actives have a fitted effect of over 15% in size). To be noted: ERR reporter cell line, ONE-Glo luciferase, 18 h. Summed up:
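ERR cells, 6 h pre-incubation 37 C/5% CO2; cpd in DMSO pinned; 18 h 37 C; ONE-Glo added, 30 min RT; luminescence read. Agonist mode, qHTS.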

Assay [15] can be described thus: qHTS RealTime-Glo MT Cell Viability Assay in HepG2 cells - 24 hour (AID 1224867). Further: nearly all actives have a fitted effect of over 50% in size. Further: potency means the concentration at half of the fitted maximal effect. An outline of the steps:
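HepG2 suspension premixed with RealTime-Glo reagents is plated at 600 cells per well and left 5 h at 37 C/5% CO2. Compounds in DMSO then go in, and bioluminescence reflecting viable cell number is recorded over 40 h.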

Assay [16] can be described thus: qHTS RealTime-Glo MT Cell Viability Assay in HEK293 cells - 32 hour (AID 1224868). Further: nearly all actives have a fitted effect of over 50% in size. Further: potency means the concentration at half of the fitted maximal effect. Summed up:
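Reads taken at 0, 8, 16, 24, 32 and 40 h from the same wells. HEK293 cells (600/well) carried RealTime-Glo reagents from seeding, with compound added after a 5 h settle at 37 C.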

The nature of assay [17]: A CellTox Green Cytotoxicity Assay to monitor cytotoxicity in HEK293 cells - 0 hour (AID 1224869). Further: nearly all actives have a fitted effect of over 50% in size. Summed up:
(§1)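 Nonlytic real-time cytotoxicity: HEK293 + CellTox Green reagent plated, 5 h preincubation, pintool compound addition (23 nL in DMSO), 37 C for 40 h, fluorescence measured at successive time points.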

Assay [18] can be described thus: qHTS RealTime-Glo MT Cell Viability Assay in HepG2 cells - 40 hour (AID 1224870). Further: nearly all actives have a fitted effect of over 50% in size. Further: potency means the concentration at half of the fitted maximal effect. Summed up:
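HepG2 cells mixed with RealTime-Glo MT reagents (NanoLuc plus cell-permeant prosubstrate) were seeded at 600 cells/well, incubated 5 h at 37 C/5% CO2, then pinned with compounds in DMSO; nonlytic luminescence tracked viability during 40 h treatment.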

The nature of assay [19]: A CellTox Green Cytotoxicity Assay to monitor cytotoxicity in HEK293 cells - 40 hour (AID 1224871). Further: nearly all actives have a fitted effect of over 45% in size. Further: potency means the concentration at half of the fitted maximal effect. An outline of the steps: as §1
In assay [20] the target is Luciferin 4-monooxygenase (Photinus pyralis) (UniProt P08659). As to the kind of experiment: qHTS assay to identify small molecule inhibitors of firefly luciferase (AID 1224835). Further: nearly all actives have a fitted effect of over 25% in size. Further: potency means the concentration at half of the fitted maximal effect. An outline of the steps:
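Quantitative HTS format; KM concentrations of both substrates. Purified P. pyralis FLuc activity quantified from luminescence images.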
On the % scale 0 is the no-effect control and ±100 the full control effect.

Sequence of Luciferin 4-monooxygenase (Photinus pyralis) (P08659 whole entry, looked up): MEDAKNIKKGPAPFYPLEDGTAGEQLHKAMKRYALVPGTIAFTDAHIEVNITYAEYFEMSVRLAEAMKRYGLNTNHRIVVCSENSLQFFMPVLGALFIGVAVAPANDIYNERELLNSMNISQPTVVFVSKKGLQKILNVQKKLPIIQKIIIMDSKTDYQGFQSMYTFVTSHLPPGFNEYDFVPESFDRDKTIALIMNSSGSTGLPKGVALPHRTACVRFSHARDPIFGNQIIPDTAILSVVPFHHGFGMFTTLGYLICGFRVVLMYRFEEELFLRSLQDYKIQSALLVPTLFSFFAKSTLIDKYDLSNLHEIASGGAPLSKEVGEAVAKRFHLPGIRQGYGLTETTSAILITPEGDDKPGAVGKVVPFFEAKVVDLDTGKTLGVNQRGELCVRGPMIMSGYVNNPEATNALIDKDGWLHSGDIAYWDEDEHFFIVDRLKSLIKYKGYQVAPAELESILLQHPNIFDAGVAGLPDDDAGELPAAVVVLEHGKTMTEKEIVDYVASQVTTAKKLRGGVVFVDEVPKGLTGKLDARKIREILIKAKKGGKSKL
Sequence of Thyrotropin receptor (Homo sapiens) (P16473 whole entry, looked up): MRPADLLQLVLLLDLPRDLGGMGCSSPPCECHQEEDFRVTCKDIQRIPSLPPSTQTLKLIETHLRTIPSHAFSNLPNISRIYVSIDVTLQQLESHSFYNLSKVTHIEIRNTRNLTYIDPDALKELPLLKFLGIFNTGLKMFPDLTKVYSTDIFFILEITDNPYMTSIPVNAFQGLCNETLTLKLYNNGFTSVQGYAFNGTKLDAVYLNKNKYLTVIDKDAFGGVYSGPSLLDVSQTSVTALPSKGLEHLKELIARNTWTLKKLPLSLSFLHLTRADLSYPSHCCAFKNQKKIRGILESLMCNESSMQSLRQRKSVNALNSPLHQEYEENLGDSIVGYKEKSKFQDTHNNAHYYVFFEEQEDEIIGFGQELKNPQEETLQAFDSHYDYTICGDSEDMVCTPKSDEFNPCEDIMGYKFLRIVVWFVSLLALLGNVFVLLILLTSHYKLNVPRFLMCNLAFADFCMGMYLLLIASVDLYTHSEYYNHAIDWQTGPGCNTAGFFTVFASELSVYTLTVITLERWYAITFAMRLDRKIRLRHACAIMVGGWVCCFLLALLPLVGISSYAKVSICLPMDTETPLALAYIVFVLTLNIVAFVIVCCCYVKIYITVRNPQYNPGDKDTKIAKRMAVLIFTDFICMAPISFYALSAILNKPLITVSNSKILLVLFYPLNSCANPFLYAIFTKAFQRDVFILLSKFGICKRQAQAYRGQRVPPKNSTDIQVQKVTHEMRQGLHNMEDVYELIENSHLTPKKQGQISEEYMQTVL
Sequence of Nuclear receptor subfamily 1 group I member 3 (Homo sapiens) (Q14994 whole entry, looked up): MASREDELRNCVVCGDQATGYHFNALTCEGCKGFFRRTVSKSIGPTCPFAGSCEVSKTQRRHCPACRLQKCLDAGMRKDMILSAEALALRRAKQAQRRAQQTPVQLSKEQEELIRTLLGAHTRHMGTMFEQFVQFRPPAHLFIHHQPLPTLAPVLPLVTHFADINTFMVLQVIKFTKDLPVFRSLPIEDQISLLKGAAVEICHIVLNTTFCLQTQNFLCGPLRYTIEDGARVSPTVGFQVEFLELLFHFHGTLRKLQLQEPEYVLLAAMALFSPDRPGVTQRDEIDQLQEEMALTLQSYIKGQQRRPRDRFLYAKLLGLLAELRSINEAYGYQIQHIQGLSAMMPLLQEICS

On to `CCCCCCCCCCCO`, for which the Potency result in assay [1], in assay [2], in [3], in assay [4], in assay [5] and in assay [6] was “inactive” each time. The Potency result in [7], in assay [8], in assay [9], in [11], in assay [12] and in assay [13] was “inactive” in each case. In addition, the Potency result in assay [15], in [16], in [17], in assay [18] and in [19] was “inactive” in each case. Moreover, the compound was classed as inactive in [10]. The activity change, positive = activation in assay [14] (at 92.4 µM (top of the series)) was -4.02% (inactive) and 0.762% (inactive).
On to `CC(C(=O)O)c1cccc(C(=O)c2ccccc2)c1` (stereo not drawn), for which the Potency result in assay [1], in assay [2], in assay [5], in assay [6], in [7] and in assay [8] was “inactive” each time. Also, the Potency entry in [9], in [13], in assay [15], in assay [16], in assay [18] and in assay [19] was “inactive” throughout. Besides, the outcome in [10] was inactive. Besides, the results for the activity change, positive = activation in [14] (at 42.5 µM (top of the series)) and in assay [14] (at 92.4 µM (top of the series)) were 0.181% (inactive) and 2.6% (inactive), respectively.
Take `C[Si](C)(C)O[Si](C)(C)C`: the Potency result in assay [20], in [1], in assay [2], in assay [5], in [8] and in assay [9] was “inactive” throughout. For the same compound, the Potency entry in assay [11], in assay [12], in assay [15], in assay [16], in assay [17] and in assay [18] was “inactive” in each case. Also, in assay [19], the Potency entry was “inactive”. In assay [10], the compound was classed as inactive.
Regarding `C/C=C/C(=O)O`, the Potency result in assay [20], in assay [1], in assay [2], in [5], in assay [6] and in assay [7] was “inactive” each time. Besides, the Potency result in assay [8], in assay [9], in [11], in assay [12], in assay [13] and in assay [15] was “inactive” throughout. Also, the Potency result in [16], in [17], in assay [18] and in assay [19] was “inactive” each time. Further, the outcome in assay [10] was inactive. Further, in assay [14] (at 92.4 µM (top of the series)), the activity change, positive = activation is 7.56% (inactive) and 0.71% (inactive).
For the compound `Cc1ccc(C(=O)c2cc(O)c(O)c([N+](=O)[O-])c2)cc1`, the Potency in [20] is 63.3 µM (active) and 34.7 µM (active); in assay [1], 43.3 µM (active); in assay [5], 43.3 µM (active) and inactive; in [6], 30.6 µM (active); in assay [13] it was 30.6 µM (active) and 26.6 µM (active). The Potency entry in assay [3], in [7], in assay [8], in assay [9], in assay [11] and in assay [12] was “inactive” each time. Also, the Potency entry in assay [15], in assay [16], in [18] and in assay [19] was “inactive” throughout. The activity change, positive = activation in [14] (at 42.5 µM (top of the series)) is -49.4% (inactive); in [14] (at 92.4 µM (top of the series)), -70.9% (inactive).
`NNc1ccc(C(=O)O)cc1`: the Potency in [20] was 32.1 µM (active) and 4.53 µM (active). In addition, the Potency entry in [1], in assay [2], in assay [5], in [8], in assay [9] and in [11] was “inactive” in each case. The Potency result in assay [12], in [15], in assay [16] and in assay [18] was “inactive” throughout.
For `c1ccc(Nc2ccccc2)cc1`, the Potency result in assay [1], in [2], in [3], in assay [4], in assay [5] and in assay [6] was “inactive” each time. For the same compound, the Potency result in assay [7], in assay [8], in assay [9], in assay [11], in assay [15] and in assay [17] was “inactive” each time. In addition, in assay [10], the outcome was inactive. Also, the Potency was 27.3 µM (active) and inactive in [13]; 19.5 µM (active) and inactive in assay [16]; 19.5 µM (active) and inactive in assay [19]. Moreover, the activity change, positive = activation in assay [14] (at 92.4 µM (top of the series)) is -73.5% (inactive) and -5.69% (inactive).
For `O=C(OCc1ccccc1)c1ccccc1O`, the Potency in assay [20] was 17.7 µM (active) and 12.6 µM (active). The Potency entry in assay [1], in assay [2], in assay [5], in [8], in assay [9] and in [11] was “inactive” throughout. Further, the Potency result in [12], in [15], in assay [16], in assay [17], in [18] and in assay [19] was “inactive” in each case.
Turning to `CCCCc1oc2ccccc2c1C(=O)c1cc(I)c(OCCN(CC)CC)c(I)c1`, the Potency result in [20], in assay [6], in [7] and in [8] was “inactive” in each case. Besides, the Potency in assay [2] was 43.6 µM (active); in assay [5], 43.6 µM (active); in assay [9] it was 27.8 µM (active) and 21.3 µM (active); in assay [12], 80.7 µM (active) and 43.8 µM (active); in assay [13] it was 48.9 µM (active) and 29.8 µM (active); in [15], 39.2 µM (active) and 23.9 µM (active). For the same compound, the Potency was 34.9 µM (active) and 23.9 µM (active) in assay [16]; 39.2 µM (active) in [18]; 44 µM (active) in assay [19]. Besides, the activity change, positive = activation in assay [14] (at 42.5 µM (top of the series)) is -36% (inactive) and -39.6% (inactive).
